Screening data as filed in PubChem BioAssay.
Only a selection was taken, and hits are over-represented in it overall.
MITF inh: inhibitors of MITF | AID 2240 | TRPM1 promoter luciferase, luminescence, 24 h | actives 0.28% (n = 37,000) | inhibition, % (test concentration not listed); in the data active means inhibition above about 85%; inconclusive means no clear call, values can overlap the other calls; inactive means below about 68%;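 further: human melanocyte line stably carrying TRPM1 promoter luciferase reporter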
PD-1 reverse act: activators reversing PD-1 mediated T-cell inhibition; primary human CD4 T cells, PD-L1 beads, CellTiter-Glo 96 h; activation, % (no concentration beside the values); 29,000 tested, under 10 active; call rule not given here;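 further: 0% = median vehicle wells and 100% = positive control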
NOMO-1 viab: STK33 inhibitor candidate reducing NOMO-1 cell viability; inhibition, % (concentration not given with the values); NOMO-1 AML viability, CellTiter-Glo luminescence, 72 h; actives 7.5% (n = 37,000); AID 2330; in the data active means inhibition above about 80%; inconclusive means no clear call, values can overlap the other calls
YB-1 expression: YB-1 expression inhibition; actives 0.37% (n = 30,000); U2OS, qRT-PCR YB-1 vs CDIP delta delta Cp, 16 h; hits give high values; zero = DMSO, each unit about twofold; AID 434959; delta delta Cp (YB-1 minus CDIP) (concentration not given with the values);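 active means delta delta Cp rounded down to an integer at or above 3, about 3 SD of DMSO wells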;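 further: higher means less YB-1 transcript or more CDIP transcript relative to DMSO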
U2OS ROS induce: inducers of reactive oxygen species in cancer cells. ROS induction (% of piperlongumine), % at 10 µM. AID 624156. U2OS ROS induction, H2DCF-DA fluorescence. actives 2% (n = 46,000); in the data active means ROS induction above about 79%, passing the limit was not always enough; inconclusive means no clear call, values can overlap the other calls;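 further: 0% = DMSO vehicle median and 100% = reference compound median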
An asterisk follows results filed as active; ? = inconclusive; · = no result shown; ! = a repeat was not active.

SMILES | MITF inh | PD-1 reverse act | NOMO-1 viab | YB-1 expression | U2OS ROS induce
C[C@@H]1CN([C@H](C)CO)C(=O)c2cccc(NC(=O)Nc3ccc(C(F)(F)F)cc3)c2O[C@H]1CN(C)Cc1ccc(Oc2ccccc2)cc1 | 14 | -2 | 71 | 0.14 | 7
COc1ccc(NC(=O)N(C)C[C@H]2Oc3ccc(NC(=O)NC4CCCCC4)cc3CC(=O)N([C@H](C)CO)C[C@H]2C)cc1 | -3 | -1 | 17 | 0.012 | 83*
C[C@H](CO)N1C[C@H](C)[C@@H](CN(C)Cc2ccc(-c3ccccc3)cc2)Oc2c(NC(=O)c3ccncc3)cccc2C1=O | 34 | -2 | 83* | 0.064 | 149*
C[C@@H]1CN([C@@H](C)CO)C(=O)c2cc(NC(=O)Nc3ccc(F)cc3)ccc2O[C@@H]1CN(C)Cc1ccc(C(F)(F)F)cc1 | 63 | -1 | 105* | 0.24 | 9
COc1ccc(C#Cc2cnc3c(c2)C(=O)N([C@H](C)CO)C[C@H](C)[C@H](CN(C)S(=O)(=O)c2ccc(C)cc2)O3)cc1OC | · | · | · | 0.27 | 140*
C[C@H]1CN([C@@H](C)CO)C(=O)c2cc(NC(=O)Nc3ccc4c(c3)OCO4)ccc2O[C@@H]1CN(C)Cc1ccc(C(F)(F)F)cc1 | 7 | 2 | 11 | 0.061 | 94*
O=C1O[C@@H](c2ccccc2)[C@@H](c2ccccc2)N2[C@@H](c3ccc(OCCO)cc3)[C@]3(C(=O)Nc4ccc(C#CC5=CCCCC5)cc43)[C@@H](C(=O)N3CCN(c4ncccn4)CC3)[C@H]12 | · | · | · | -0.089 | 55
CCOC(=O)c1nnn2c1nc(N(CC)CC)c1ccccc12 | 8 | 0 | 8 | -0.57 | 37
COc1ccc2cc3[n+](cc2c1OC)CCc1cc2c(cc1-3)OCO2 | 51 | 0 | 110* | 0.17 | -4
C[C@H]1CN([C@@H](C)CO)C(=O)Cc2cc(NC(=O)NC3CCCCC3)ccc2O[C@H]1CN(C)Cc1ccc(C(=O)Nc2ccccc2N)cc1 | 24 | 1 | 139* | -0.34 | 8
C/C=C(/C)C(=O)O[C@@H](C)[C@@](C)(O)C(=O)O[C@H](C)[C@@H](OC(=O)/C(C)=C\C)c1cc(OC)c2c(c1)OCO2 | 45 | -1 | 119* | -1.3 | 6
COc1ccc(C#Cc2cnc3c(c2)C(=O)N([C@H](C)CO)C[C@H](C)[C@H](CN(C)S(C)(=O)=O)O3)cc1OC | · | · | · | -0.38 | 51
CC(Oc1ccc(Br)cc1)C(=O)NCc1ccco1 (configuration not stated) | -6 | -2 | 36 | · | -4
COc1ccc(NC(=O)Nc2cccc3c2O[C@@H](CN(C)Cc2ccccc2)[C@@H](C)CN([C@@H](C)CO)C3=O)cc1 | -6 | 1 | 49 | -0.1 | 10
Cc1noc(C)c1CSc1n[nH]c(=O)n1Cc1ccco1 | · | · | · | · | -4
C[C@H]1CN([C@@H](C)CO)C(=O)Cc2cc(NC(=O)Nc3ccc(C(F)(F)F)cc3)ccc2O[C@H]1CN(C)S(=O)(=O)c1ccccc1 | 23 | -2 | 102* | 0.1 | 33
C[C@@H]1CN([C@@H](C)CO)C(=O)c2cccc(NC(=O)Nc3ccc4c(c3)OCO4)c2O[C@@H]1CN(C)Cc1ccc(Oc2ccccc2)cc1 | -5 | -4 | 95* | 0.38 | 71
CN(C)CCN(C(=O)C1CCCCC1)c1nc2ccc(Br)cc2s1 | · | · | · | · | 94*
CC1C(O)C(N(C)C)CC2COCC21 (configuration not stated) | -12 | 1 | 13 | -0.24 | 15
C[C@@H]1CN([C@@H](C)CO)C(=O)c2cccc(NC(=O)CCCCCC(=O)Nc3ccccc3N)c2O[C@H]1CN(C)CC1CCCCC1 | 64 | -1 | 138* | -0.49 | 82*
Cc1oc(S(=O)(=O)N2CCCC2)cc1C(=O)NCCN1CCNC1=O | · | · | · | · | -1
O=C(COc1ccc(Cl)cc1Cl)Nc1ccc(O)c(-c2nc3ccccc3s2)c1 | 15 | 0 | 103* | · | -13
N#Cc1c(NC(=O)c2cc3nc(-c4ccco4)cc(C(F)(F)F)n3n2)sc2c1CCC2 | -12 | 0 | 19 | · | -12
COc1ccc(NC(=O)Nc2cccc3c2O[C@@H](CN(C)Cc2ccc(Oc4ccccc4)cc2)[C@@H](C)CN([C@@H](C)CO)C3=O)cc1 | 4 | -2 | 68 | -0.071 | 37
COc1ccc(NC(=O)Nc2cccc3c2O[C@H](CN(C)Cc2ccc(C(F)(F)F)cc2)[C@H](C)CN([C@@H](C)CO)C3=O)cc1 | -17 | 0 | 47 | 0.18 | 5
SMILES | MITF inh | PD-1 reverse act | NOMO-1 viab | YB-1 expression | U2OS ROS induce
Cn1cc(C2=C(c3cn(CCCSC(=N)N)c4ccccc34)C(=O)NC2=O)c2ccccc21 | 68 | -9 | 142* | 0.53 | 76*
Cc1noc(C)c1S(=O)(=O)Nc1ccc2c(c1)CC(=O)N([C@H](C)CO)C[C@@H](C)[C@@H](CN(C)S(C)(=O)=O)O2 | -8 | 2 | 1 | -0.3 | -9
C[C@@H]1CN([C@@H](C)CO)C(=O)Cc2cc(NC(=O)Cc3ccccc3)ccc2O[C@@H]1CN(C)Cc1ccccc1 | -5 | 1 | 44 | 0.16 | 16
COc1ccc(/C=N/NC(=O)CCCCCC(=O)Nc2ccccc2O)c(OC)c1 | · | · | · | -0.52 | 11
CNCCC(Oc1ccc(C(F)(F)F)cc1)c1ccccc1 (configuration not stated) | -2 | 3 | 119*! | -0.22 | 4
O=C(Cn1c(-c2cccs2)cc2ccccc21)N1CCCCC1 | · | · | · | · | -3
CC1=C2CCC(C(=O)O)=CC2C(C(C)C)CC1 (configuration not stated) | -2 | 0 | -1 | 0.62 | -7
CC(C)(C)NC(=O)c1ccc2c3c(onc13)-c1ccccc1C2=O | 30 | -6 | 114* | -0.49 | 245*
COc1ccc(NC(=O)Nc2ccc3c(c2)CC(=O)N([C@@H](C)CO)C[C@@H](C)[C@@H](CN(C)C(=O)NC2CCCCC2)O3)cc1 | -13 | 2 | 5 | 0.44 | 15
Cc1noc(C)c1NC(=O)Nc1ccc2c(c1)C(=O)N([C@@H](C)CO)C[C@@H](C)[C@@H](CN(C)S(=O)(=O)c1ccccc1)O2 | -6 | 1 | 4 | -0.0097 | -9
O=C(/C=C/c1ccco1)Nc1cccc2cccnc12 | · | · | · | · | -8
C[C@H](CO)N1C[C@H](C)[C@H](CN(C)Cc2ccc(Cl)c(Cl)c2)Oc2ccc(NC(=O)Nc3cccc4ccccc34)cc2C1=O | 22 | -3 | 17 | 0.083 | -19
COc1ccc([Si](C)(C)[C@H]2[C@H](CCO)O[C@@]3(C(=O)N(Cc4cccc(NC(=O)[C@H](C)O)c4)c4ccccc43)[C@@H]2C)cc1 | · | · | · | 0.0065 | 12
N#CC(C(=O)c1ccco1)c1nc2ccccc2[nH]1 (configuration not stated) | -7 | 0 | 64 | 0.68 | 4
C[C@H](CO)N1C[C@H](C)[C@@H](CN(C)Cc2ccc3c(c2)OCO3)Oc2c(NC(=O)Nc3ccc(C(F)(F)F)cc3)cccc2C1=O | 42 | · | 104* | 0.18 | 6
c1ccc2[nH]c(SCCSc3nc4ccccc4[nH]3)nc2c1 | 43 | 1 | 83* | -0.077 | 3
